Assay in all cases: log2 ratio of Biotin-Ahx-Ub-VS probe labelling (fragment/DMSO); higher = less target engagement (more negative = stronger competition), active = hit call of the paper (q ≤ 0.05, log2 ratio ≤ -1)
Details in all cases: compound concentration: 200 uM; treatment time: 3 h

One test addresses T1, OTUD6B (UniProt Q8N6M0).
T1 sequence (whole entry): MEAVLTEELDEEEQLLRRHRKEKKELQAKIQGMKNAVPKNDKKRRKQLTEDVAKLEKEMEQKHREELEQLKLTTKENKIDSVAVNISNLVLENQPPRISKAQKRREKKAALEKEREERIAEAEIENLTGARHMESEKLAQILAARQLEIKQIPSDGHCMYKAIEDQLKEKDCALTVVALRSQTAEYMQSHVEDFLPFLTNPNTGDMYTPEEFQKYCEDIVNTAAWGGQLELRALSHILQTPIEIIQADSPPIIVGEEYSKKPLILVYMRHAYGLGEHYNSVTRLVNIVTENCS
The gist of the method: (§1)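 Global-median-normalised Spectronaut label-free quantities were compared by unpaired t-test, and values are average log2 ratios of fragment over vehicle. Only proteins with ≥2 unique peptides were used. HEK293T lysate (495 µg per sample) was treated in triplicate with fragment at 200 µM or vehicle for 3 h and then with Biotin-Ahx-Ub-VS at 0.5 µM final for 1 h. Labelled DUBs were then NeutrAvidin-enriched, digested with LysC and trypsin, and run by diaPASEF LC-MS/MS.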

The next test concerns the target T2, OTUD7B (UniProt Q6GQQ9).
T2 sequence (whole entry): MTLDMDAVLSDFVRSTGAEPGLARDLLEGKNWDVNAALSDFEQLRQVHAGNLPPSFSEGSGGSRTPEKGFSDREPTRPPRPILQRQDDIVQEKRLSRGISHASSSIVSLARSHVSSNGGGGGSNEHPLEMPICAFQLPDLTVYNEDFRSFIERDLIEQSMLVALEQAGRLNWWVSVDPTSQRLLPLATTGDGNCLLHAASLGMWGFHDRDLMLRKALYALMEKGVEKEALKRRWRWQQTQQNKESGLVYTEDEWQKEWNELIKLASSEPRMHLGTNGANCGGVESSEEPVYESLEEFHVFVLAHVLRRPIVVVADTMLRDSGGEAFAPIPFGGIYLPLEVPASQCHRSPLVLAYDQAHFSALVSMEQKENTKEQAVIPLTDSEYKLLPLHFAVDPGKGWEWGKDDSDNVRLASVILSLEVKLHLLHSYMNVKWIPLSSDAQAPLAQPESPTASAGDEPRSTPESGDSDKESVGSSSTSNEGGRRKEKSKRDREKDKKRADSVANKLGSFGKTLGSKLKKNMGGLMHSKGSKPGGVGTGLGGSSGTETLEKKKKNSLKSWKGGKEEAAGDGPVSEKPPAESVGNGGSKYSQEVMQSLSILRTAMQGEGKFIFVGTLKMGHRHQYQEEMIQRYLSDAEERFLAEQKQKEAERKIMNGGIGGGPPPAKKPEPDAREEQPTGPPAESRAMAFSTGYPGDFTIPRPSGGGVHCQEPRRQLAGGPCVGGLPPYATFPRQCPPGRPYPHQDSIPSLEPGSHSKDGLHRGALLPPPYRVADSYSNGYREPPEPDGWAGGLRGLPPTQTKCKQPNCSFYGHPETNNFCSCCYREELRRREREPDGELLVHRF
The gist of the method:
as §1

In the next test the target is PRPF8 (UniProt Q6P2Q9). The gist of the method: as §1
The next test concerns the target T3, PSMD7 (UniProt P51665).
T3 sequence (whole entry): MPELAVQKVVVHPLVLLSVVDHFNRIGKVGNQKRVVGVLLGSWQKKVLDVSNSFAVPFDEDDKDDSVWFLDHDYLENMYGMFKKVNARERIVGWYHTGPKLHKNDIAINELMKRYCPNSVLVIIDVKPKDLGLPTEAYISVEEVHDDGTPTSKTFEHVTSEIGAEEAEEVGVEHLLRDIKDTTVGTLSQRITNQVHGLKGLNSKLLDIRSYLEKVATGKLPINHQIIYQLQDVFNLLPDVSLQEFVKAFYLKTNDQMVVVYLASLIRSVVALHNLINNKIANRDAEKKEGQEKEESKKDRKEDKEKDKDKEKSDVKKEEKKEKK
The gist of the method: as §1

For the next test, the target named is UCHL1 (UniProt P09936). The gist of the method:
as §1

The target of the next test is T4, UCHL3 (UniProt P15374).
T4 sequence (whole entry): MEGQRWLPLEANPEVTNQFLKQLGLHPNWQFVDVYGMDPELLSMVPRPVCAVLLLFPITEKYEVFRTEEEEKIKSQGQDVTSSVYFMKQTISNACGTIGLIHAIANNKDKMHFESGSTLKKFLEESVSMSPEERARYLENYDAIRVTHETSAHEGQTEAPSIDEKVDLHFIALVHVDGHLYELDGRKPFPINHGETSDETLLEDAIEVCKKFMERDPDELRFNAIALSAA
In short, it runs like this: as §1

The next test concerns the target T5, UCHL5 (UniProt Q9Y5K5).
T5 sequence (whole entry): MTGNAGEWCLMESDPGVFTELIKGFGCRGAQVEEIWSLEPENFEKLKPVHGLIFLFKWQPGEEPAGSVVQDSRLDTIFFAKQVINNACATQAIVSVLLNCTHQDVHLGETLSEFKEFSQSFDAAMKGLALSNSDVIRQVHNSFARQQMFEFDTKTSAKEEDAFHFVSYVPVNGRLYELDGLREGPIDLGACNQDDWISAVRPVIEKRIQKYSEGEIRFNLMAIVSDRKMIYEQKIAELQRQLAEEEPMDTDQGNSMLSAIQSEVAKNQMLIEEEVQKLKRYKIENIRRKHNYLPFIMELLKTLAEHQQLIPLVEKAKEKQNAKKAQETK
The gist of the method:
as §1

Another test has as its target USP10 (UniProt Q14694). The gist of the method:
as §1

The next test deals with T6, USP15 (UniProt Q9Y4E8).
T6 sequence (whole entry): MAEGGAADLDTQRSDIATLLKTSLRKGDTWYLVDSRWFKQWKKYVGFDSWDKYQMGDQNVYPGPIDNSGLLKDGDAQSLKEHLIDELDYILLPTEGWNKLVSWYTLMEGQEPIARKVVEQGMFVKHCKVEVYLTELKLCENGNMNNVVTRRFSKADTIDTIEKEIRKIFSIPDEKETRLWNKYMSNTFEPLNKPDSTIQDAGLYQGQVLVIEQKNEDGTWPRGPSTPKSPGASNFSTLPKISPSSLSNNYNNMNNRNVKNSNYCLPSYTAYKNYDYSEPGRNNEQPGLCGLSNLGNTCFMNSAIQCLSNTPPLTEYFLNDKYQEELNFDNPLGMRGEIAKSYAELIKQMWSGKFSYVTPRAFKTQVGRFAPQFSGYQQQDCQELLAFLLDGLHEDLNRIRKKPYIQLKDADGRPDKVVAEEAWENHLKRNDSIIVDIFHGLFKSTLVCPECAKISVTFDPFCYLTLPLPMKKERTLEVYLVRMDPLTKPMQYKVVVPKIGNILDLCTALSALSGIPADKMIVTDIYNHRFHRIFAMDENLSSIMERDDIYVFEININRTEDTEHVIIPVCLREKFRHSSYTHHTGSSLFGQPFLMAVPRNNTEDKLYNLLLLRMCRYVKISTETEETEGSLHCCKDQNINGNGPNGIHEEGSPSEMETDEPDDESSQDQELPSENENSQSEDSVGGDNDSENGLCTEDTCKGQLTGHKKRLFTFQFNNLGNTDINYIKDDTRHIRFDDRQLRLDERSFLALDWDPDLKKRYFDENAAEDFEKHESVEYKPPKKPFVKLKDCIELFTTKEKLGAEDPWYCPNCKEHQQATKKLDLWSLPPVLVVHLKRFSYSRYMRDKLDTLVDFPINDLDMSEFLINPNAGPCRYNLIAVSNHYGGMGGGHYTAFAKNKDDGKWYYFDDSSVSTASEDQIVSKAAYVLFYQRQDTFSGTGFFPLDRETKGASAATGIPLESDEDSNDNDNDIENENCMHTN
In short, it runs like this: as §1

Unmarked numbers belong to inactive results.

Sequence of USP10 (Q14694 whole entry): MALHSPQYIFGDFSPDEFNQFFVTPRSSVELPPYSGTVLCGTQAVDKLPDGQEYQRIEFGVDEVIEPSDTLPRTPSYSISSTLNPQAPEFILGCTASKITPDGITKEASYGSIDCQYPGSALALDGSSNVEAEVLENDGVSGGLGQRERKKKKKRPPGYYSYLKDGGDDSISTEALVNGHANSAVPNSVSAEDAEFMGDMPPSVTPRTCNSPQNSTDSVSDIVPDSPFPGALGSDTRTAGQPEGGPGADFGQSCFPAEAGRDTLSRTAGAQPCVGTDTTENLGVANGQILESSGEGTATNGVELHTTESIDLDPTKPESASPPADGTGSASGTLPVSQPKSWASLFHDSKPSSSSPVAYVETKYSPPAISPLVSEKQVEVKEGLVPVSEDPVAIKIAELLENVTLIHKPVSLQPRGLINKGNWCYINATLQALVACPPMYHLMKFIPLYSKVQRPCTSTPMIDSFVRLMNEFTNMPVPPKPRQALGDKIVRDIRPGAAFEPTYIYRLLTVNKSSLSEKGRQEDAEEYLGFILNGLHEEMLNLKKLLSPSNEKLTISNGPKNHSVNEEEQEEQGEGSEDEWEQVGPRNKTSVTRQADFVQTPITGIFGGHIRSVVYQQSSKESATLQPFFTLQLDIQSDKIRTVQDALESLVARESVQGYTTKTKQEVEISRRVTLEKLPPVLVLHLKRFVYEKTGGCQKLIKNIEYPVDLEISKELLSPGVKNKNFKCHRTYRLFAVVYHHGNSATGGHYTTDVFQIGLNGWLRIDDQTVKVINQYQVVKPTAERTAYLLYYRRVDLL
Sequence of UCHL1 (P09936 whole entry, looked up): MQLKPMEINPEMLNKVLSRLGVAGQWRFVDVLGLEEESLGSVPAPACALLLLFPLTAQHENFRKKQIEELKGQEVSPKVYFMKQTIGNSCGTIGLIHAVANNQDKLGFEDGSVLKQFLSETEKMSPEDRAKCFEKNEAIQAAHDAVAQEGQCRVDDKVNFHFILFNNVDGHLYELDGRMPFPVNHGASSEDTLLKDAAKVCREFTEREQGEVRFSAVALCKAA

As for `O=C(CCl)NC1CCC(C(F)(F)F)CC1` (centres undefined), the “log2 ratio of Biotin-Ahx-Ub-VS probe labelling” value is -0.153 in the test with OTUD6B; -0.576 with OTUD7B; 0.103 with PRPF8; -0.258 in the test with PSMD7; -1.31 (active) with UCHL1; 0.327 in the test with UCHL3. Moreover, the “log2 ratio of Biotin-Ahx-Ub-VS probe labelling” value was -0.0657 in the test with UCHL5, -0.141 with USP10 and -0.158 with USP15.

The record behind these values is the supplement of paper PMC11732987, “Enantioselective OTUD7B fragment discovery through chemoproteomics screening and high-throughput optimisation” (Communications Chemistry, 2025).
